93 compounds from PubChem BioAssay AID1878 (Sanford-Burnham Center for Chemical Genomics, 2009) can be followed below.

Molecules are shown by their SMILES. Screen size: about 1,000 compounds; about 200 (20%) were called active. These entries were drawn from the full list. Potency and affinity values are given separately. Unmarked numbers belong to inactive results. Rule as the data show it: active = inhibition above about 55%; inactive = the rest.

The target of this assay is Dual specificity protein phosphatase 3 (Homo sapiens) (UniProt P51452). As to the kind of experiment: VHR1 phosphatase inhibitors, biochemical (AID 1878). Conditions: recombinant VHR phosphatase, fluorogenic substrate; at 13.3 µM; stronger effect = higher value.
Dual specificity protein phosphatase 3 (Homo sapiens), sequence (P51452 whole entry, looked up): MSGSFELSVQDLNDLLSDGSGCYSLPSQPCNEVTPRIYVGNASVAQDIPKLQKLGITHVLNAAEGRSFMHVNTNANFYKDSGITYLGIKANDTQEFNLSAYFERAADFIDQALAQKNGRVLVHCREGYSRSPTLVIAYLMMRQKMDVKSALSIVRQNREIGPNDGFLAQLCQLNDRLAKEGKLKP
Consider `COCCNC(=O)CN1N=C(c2ccc(C)cc2)CCC1=O`, for which the inhibition (commonly the change of the read-out against control, counted positive when it falls) was 6.3%. The result for `CCC(=O)N1CCN=C1SCc1cccc(F)c1` reads 0.5%.

In the case of `O=C1CN(C(=O)c2ccccc2)C(c2ccccc2)c2cc(F)ccc2N1` (stereo not drawn), the inhibition is -4.4%. With `COc1ccccc1NC(=O)C1CCCN(S(=O)(=O)c2ccc3c(c2)CC(C)N3C(C)=O)C1` (stereo not drawn), the inhibition was 17.3%. With `COc1cc(C(=O)NCCC(=O)NCc2c(F)cc(F)cc2F)cc(OC)c1OC`, the inhibition is 21.2%.

Consider `COc1cccc(CNCCc2ccc3c(c2)OCO3)c1OC`, for which the inhibition is 26.4%. On to `Cc1ccc(/C=C2/Sc3ccc(C(=O)NCc4ccccn4)cc3NC2=O)cc1`, for which the inhibition is 93.9% (active). Regarding `C=CCNC(=O)N1c2ccccc2Sc2ccccc21`, the inhibition was 26.2%. As for `COc1cc(OC)c(NC2=CC(=O)C(=O)c3ccccc32)cc1Cl`, the inhibition is 6.7%.

In the case of `CCCOc1ccc(Cn2c(=O)oc3ccc(C)cc32)cc1`, the inhibition is 7.7%. The result for `CCN1C(=O)N(c2ccc(C(C)=O)cc2)S(=O)(=O)c2ccccc21` reads -4.4%; that for `OC(COC(c1ccc(F)cc1)c1ccc(F)cc1)CN1CCCC(C(F)(F)F)C1` (stereo not drawn), -7.4%; that for `C/C(=N\NC(=O)C(=O)Nc1ccc(C)c(Cl)c1)c1ccncc1`, 91.6% (active).

Consider `O=C(c1cc(F)c(F)c(F)c1F)N1CCN(Cc2ccc3c(c2)OCO3)CC1`, for which the inhibition was -6.3%. Take `CCCN1CCC(NC(=O)CC2C(=O)NCCN2Cc2ccccc2C)CC1` (stereo not drawn): the inhibition was -11.6%. The result for `COc1ccc(-c2ccnc3[nH]n(-c4ccccc4)c(=O)c23)cc1` reads 7.3%. The result for `O=C(NC(=O)c1ccccc1)Nc1ccccc1` reads 2.5%. As for `COc1ccccc1-c1csc(-n2ncc(C#N)c2N)n1`, the inhibition is 73.9% (active).

For the compound `Cc1cc(-n2c(SCC(=O)NCCC3=CCCCC3)nc3n[nH]c(C)c3c2=N)ccc1Cl`, the inhibition was 15.1%. For the compound `CCCCNC(=O)CCc1c(C)nc2c(c(C)nn2-c2ccccc2)c1C`, the inhibition was -6.7%. Turning to `CC(Cc1n[nH]c(=S)n1N)c1ccccc1` (stereo not drawn), the inhibition is -2.8%. As to `Cc1c(C)c2cc(Cl)c(OCC(=O)NC3CC(C)(C)NC(C)(C)C3)cc2oc1=O`, the inhibition was -11.9%. `Cc1ccc(NC(=O)CCNC(=O)c2ccccc2Cl)nc1`: the inhibition is 1.9%.

For `O=C(Nc1cccc(F)c1)c1ccc2ncsc2c1`, the inhibition is -14.9%. The result for `COc1ccc(-c2cc3nc4ccccc4n3c(N)c2C#N)cc1` reads 95.4% (active). On to `COc1ccc(NCCC(O)c2ccc(Cl)cc2)cc1` (stereo not drawn), for which the inhibition was -2%. For the compound `N#C/C(=C\c1ccc(OCc2ccc(Br)cc2)cc1)C(=O)Nc1cccc(C(=O)O)c1`, the inhibition is 87.5% (active). The result for `CCN(CC)CCCNC(=O)c1ccc(C)c(NC(=O)C2=C(C)OCCS2)c1` reads 5.7%. On to `COc1ccc(NC(=O)c2cn(CCC#N)nc2-c2ccc(OC)c(OC)c2)cc1`, for which the inhibition was -8.4%. The result for `O=C(Nc1ccc(Br)cc1F)c1ccc2nsnc2c1` reads 0.8%; that for `Cn1nc(-c2ccc(C(=O)Nc3ccc(F)cc3)cc2)c2ccccc2c1=O`, 96.2% (active). In the case of `COc1ccc(C)c(NC(=O)NCCc2cnc[nH]2)c1`, the inhibition was 7.6%. Turning to `O=C(CCC(=O)c1ccc(Cl)cc1)NCc1ccccc1`, the inhibition is 3.5%. With `CCOC(=O)c1ccc(N/N=C/c2cc(Br)cc([N+](=O)[O-])c2O)cc1`, the inhibition is 27.8%. The result for `Cc1cc(=O)oc2cc(OC(C)C(=O)NCCc3ccc(S(N)(=O)=O)cc3)ccc12` (stereo not drawn) reads -4.7%; that for `COc1ccc(S(=O)(=O)N2CCCOC2CNC(=O)C(=O)NC2CCCC2)cc1` (stereo not drawn), -10.2%; that for `CC(C)(C)c1ccc2c(c1)OC(C(=O)N/N=C\c1ccc[nH]1)CO2` (stereo not drawn), 6.8%. Turning to `Cc1ccccc1-n1c(SCC(=O)Nc2ccccc2Cl)nc2n[nH]c(C)c2c1=N`, the inhibition is -7.4%. Consider `O=C(CSc1nc2ncccc2[nH]1)NCc1ccco1`, for which the inhibition was 17.8%.

On to `COc1ccc(C2NN=C(c3ccc(C)cc3)S2)cc1` (stereo not drawn), for which the inhibition was -9.5%. For the compound `O=C(NCCN1CCCCC1)Nc1ccccc1F`, the inhibition was 18.4%. Consider `O=C(N[C@@H](Cc1ccccc1)C(=O)N1CCC2(CC1)NCCc1[nH]cnc12)c1cccc(F)c1`, for which the inhibition was 19.9%. For `COc1ccc2[nH]c(=O)c(-c3noc(-c4ccc(F)cc4)n3)cc2c1`, the inhibition is 97.2% (active).

As to `CCC1CCCCN1CCCNC(=O)c1ccc(CS(=O)(=O)c2ccccc2C)o1` (stereo not drawn), the inhibition is -7.8%. With `CCOc1ccccc1N(C(=O)c1ccco1)C(C(=O)NC1CCCC1)c1cccs1` (stereo not drawn), the inhibition is 14.1%. Turning to `CC(=O)c1ccc(S(=O)(=O)Nc2ccc(N3CCOCC3)cc2)cc1`, the inhibition was -2%. Consider `CCCCCCC(=O)Nc1nc(C)c(-c2csc(Nc3cc(OC)ccc3OC)n2)s1`, for which the inhibition was 11.7%. Regarding `O=C(Nc1cccc(-n2cnnn2)c1)c1ccc(Cl)cc1Cl`, the inhibition is 3.8%.

Take `COC(=O)c1ccc(NS(=O)(=O)c2ccc3c(c2)n(C)c(=O)n3C)cc1`: the inhibition is -7.8%. The result for `C[n+]1cccc(C(=O)Nc2ccccc2)c1` reads 13.8%; that for `Cc1cc(C)c(S(=O)(=O)c2cccc(Br)c2C)c(=O)[nH]1`, 9.5%; that for `Cc1ccc(C)c(NC(=O)C(c2ccccc2)N2CCOCC2)c1` (stereo not drawn), 6.5%. For the compound `COC(=O)c1ccc(COc2ccc(F)cc2)o1`, the inhibition is 27.9%. The result for `CSCC(C)N1CCC(N2CCC(C(=O)NCc3ccccn3)CC2)CC1` (stereo not drawn) reads -9.9%. For `COC(=O)C1(C)NC(c2ccc(Cl)cc2)C2C(=O)N(c3ccccc3)C(=O)C21` (stereo not drawn), the inhibition is -6.5%. On to `Cn1nnc2cc(C(=O)Nc3ccccc3F)ccc21`, for which the inhibition was -4.2%. The result for `COc1cc(-c2c(NC(=O)c3ccco3)oc3ccccc3c2=O)cc(OC)c1OC` reads -9.9%; that for `CSCCNC(=O)c1ccc2nc(Cc3ccccc3F)oc2c1`, -8.6%; that for `CC1CCN(CCCNC(=O)C2CC(=O)N(CCc3ccccc3)C2)CC1` (stereo not drawn), -14.3%. With `COc1cc(CN2CCC(n3nccc3NC(=O)C3CCOC3)CC2)ccc1F` (stereo not drawn), the inhibition is -5.3%.

On to `NC(=O)C(c1ccc(F)cc1)c1ccc(C(=O)c2ccccc2)cc1` (stereo not drawn), for which the inhibition was 18.3%.

Consider `O=C(CSc1ccc2ccccc2n1)Nc1nsc(-c2ccc(Cl)cc2)n1`, for which the inhibition was 80% (active). For `O=C(CSc1ccc([N+](=O)[O-])cn1)Nc1ccc2c(c1)OCO2`, the inhibition was -8.7%. Take `COC(=O)C1=NN(C(=O)c2ccccc2)C(O)(c2ccc([N+](=O)[O-])cc2)C1` (stereo not drawn): the inhibition is -7.4%. Take `CC1(C)CC(NC(=O)c2cccc(Cl)c2)CC(C)(C)N1`: the inhibition was 2.3%.

Consider `Cc1ccccc1C(=O)NC[C@@H]1CCCN2CCCC[C@H]12`, for which the inhibition is -3.5%. The result for `Cc1cccc(C(=O)NCCCn2ccnc2)c1C` reads -6.9%; that for `Nc1cc(=O)[nH]c(SCC(=O)Nc2ccc(Oc3ccccc3)cc2)n1`, -5%. `Cc1cc(Cl)cc(Cl)c1OCCN1CCCC1`: the inhibition was -2.7%. The result for `COc1ccc(N(C(=O)c2snc(C(N)=O)c2N)C(C(=O)NC2CCCC2)c2ccc(F)cc2)c(OC)c1` (stereo not drawn) reads -0.8%. The result for `CCCC(CCC)C(=O)NC1CCN(Cc2ccccc2)CC1` reads -4.1%; that for `CCOC(=O)c1ccc(S(=O)(=O)Nc2ccc(N3CCOCC3)cc2)cc1`, -9%; that for `O=[N+]([O-])c1cccc(S(=O)(=O)N2CCN(c3ccccn3)CC2)c1`, -9.5%. Consider `CC(=O)N1CCN(c2ccc(NCc3cccc4ccccc34)cc2)CC1`, for which the inhibition is 3.9%. The result for `Cc1c(C)n(C)c2ccc(C(=O)NCCCN3CCCCC3C)cc12` (stereo not drawn) reads -11%; that for `Nc1nn2c(-c3ccccc3)cc(=O)[nH]c2c1N=Nc1ccc(Br)cc1`, 81.7% (active). The result for `O=[N+]([O-])c1ccc(N2N=C(c3ccccc3)CC2c2ccccc2O)cc1` (stereo not drawn) reads 6%; that for `COc1ccccc1CNC(=O)C1Cc2cc(S(=O)(=O)N3CCCCC3)ccc2N1C(C)=O` (stereo not drawn), 28.1%; that for `CC1CCCN(CCCNC(=O)c2ccc3c(c2)N(Cc2ccccc2F)C(=O)c2ccccc2S3(=O)=O)C1` (stereo not drawn), -12.5%. In the case of `CN(C(=O)COC(=O)c1cc(-c2ccco2)nc2ccccc12)C1CCS(=O)(=O)C1` (stereo not drawn), the inhibition was 98.4% (active). With `Clc1ccc2ccc3cccnc3c2n1`, the inhibition was -16.7%. Consider `COc1ccc(NC(=O)c2cc3ccc4c5ccccc5[nH]c4c3cc2O)cc1`, for which the inhibition is 19.8%. `CCCCN(Cc1ccco1)C(=O)C1CCCN(c2ncnc3c2nc2n3CCCCC2)C1` (stereo not drawn): the inhibition is -4.3%. `O=C(COc1ccc(S(=O)(=O)N2CCOCC2)cc1)N1CCN(c2ccccc2)CC1`: the inhibition is 7.2%. For `CCOc1ccc(CNC(=O)C(=O)c2cn(CC(=O)N3CCOCC3)c3ccccc23)cc1OC`, the inhibition is -5.3%. The result for `CC1=C(C(=O)OC(C)C)C(c2ccccc2)NC(=O)N1C` (stereo not drawn) reads 6.5%. In the case of `Cc1c(C(=O)N2CCCCC2)c(S(=O)(=O)N2CCN(c3ccc(F)cc3)CC2)c(C)n1C`, the inhibition was -7%. For the compound `CCCCN1C(=O)/C(=C2\SC(N3CCOCC3)=NC2=O)c2ccccc21`, the inhibition is 1.9%. Turning to `Cc1nn(CC(=O)NCCCN2CCCCC2)c(=O)c2cc(-c3ccccc3)nn12`, the inhibition was 22.8%. With `CCOCCn1cnc2sc(C(=O)NCCCN3CCOCC3)c(C)c2c1=O`, the inhibition was 9.7%. As for `CCOC(=O)c1cc(/C(C)=N/OC(=O)c2ccc(C(C)(C)C)cc2)on1`, the inhibition was 0.2%. Regarding `CC(C)C[C@H](NC(=O)C1CC(=O)N(c2ccc3c(c2)OCO3)C1)C(=O)NC1CCCC1` (stereo partly drawn), the inhibition was -5%.

Consider `CCn1c2ccccc2c2n[nH]c(=S)nc21`, for which the inhibition was -2.6%.
